# Laboratory results published in PubChem BioAssay AID743279 (National Center for Advancing Translational Sciences (NCATS), 2014).
# Among all 360,000 compounds or so, about 17,000 (4.7%) were called active. Another 5% or so got no clear call; they are omitted. Many of the other results were omitted from the sample, so actives are more common in it than they were. Values without a mark were called inactive. Rule as the data show it: active = activity change below about -50%; inconclusive = mostly about -30% to -49%; inactive = weaker than that.
# Assay: qHTS for Inhibitors of Inflammasome Signaling: IL-1-beta AlphaLISA Primary Screen
# Details: THP-1 LPS/ATP IL-1B secretion, 16 h; at 57.5 µM, hits give low values
# Outline: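 Secreted IL-1B measured by AlphaLISA bead assay after 16 h compound exposure of THP-1 cells; compounds (final up to 57.5 uM) added 1 h before LPS (250 ng/mL) and ATP (1.25 mM) stimulation; lower signal means less secretion.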
# % is scaled to controls: 0 for no effect and ±100 for the full control effect.
row,Structure (SMILES),activity change
1,O=C(Nc1ccc(Cl)cc1)c1csc([C@@H]2O[C@H](CO)[C@H](O)[C@H](O)[C@H]2O)n1,17.3%
2,CCC(c1nc2ccccc2[nH]1)n1c(=O)c(-c2cccs2)nc2ccccc21 (stereo not given),-20%
3,CC(=O)c1nn(-c2ccccc2)c(=Nc2ccccc2)cc1C,-11%
4,N#C/C(=C/c1ccc(N2CCCCC2)o1)C(=O)NCCc1c[nH]c2ccccc12,-56.8% (active)
5,CCOC(=O)[C@@H]1[C@H]2COc3ccc(Br)cc3[C@H]2N2C(=O)N(c3ccc(Cl)cc3)C(=O)[C@@]12C,8.14%
6,CCCCc1ccc(NC(=O)CN2C(=O)NC(Cc3ccccc3)C2=O)cc1 (stereo not given),-1.39%
7,CC1(C(=O)NS(=O)(=O)c2cccc(OC(F)F)c2)CCN1C(=O)C1CC1 (stereo not given),0%
8,C[C@@H]1C[C@@H]2O[C@H]2/C=C\C=C\C(=O)Cc2c(Cl)c(O)cc(O)c2C(=O)O1,-108% (active)
9,NS(=O)(=O)c1ccc(NC(=O)COC(=O)c2c3c(nc4ccccc24)/C(=C\c2ccc4c(c2)OCO4)CCC3)cc1,-62.6% (active)
10,Cc1ccc(C)c(OCCC(=O)OCC(=O)N2CCN(c3ccccc3)CC2)c1,-2.33%
11,COc1ccc(CNC(=O)CN2C(=O)NC3(CCCc4sccc43)C2=O)cc1 (stereo not given),8.42%
12,Cc1ccc2c(c1)C1CN(C)CCC1N2S(=O)(=O)c1cccc(F)c1 (stereo not given),-15.5%
13,O=C(Nc1cccc(F)c1)NC1CCCCCCC1,-92.1% (active)
14,C/C=C/c1ccc(OCCCCN2CCC(C)CC2)c(OC)c1,-54% (active)
15,COc1ccc(CNC(=O)COC(=O)C(CCSC)N2C(=O)c3ccccc3C2=O)cc1 (stereo not given),5%
16,O=C(O)c1ccccc1-c1cccc2nncn12,-10.3%
17,CCN(CC)S(=O)(=O)c1ccc(NC(=O)c2cnc(C)cn2)cc1,57%
18,COc1cc(NS(=O)(=O)c2ccc3ccccc3c2)c2ncccc2c1,20.6%
19,COc1ccccc1OCc1ccc(C(=O)N2CCN(C)CC2)o1,10.8%
20,C[C@H]1CN([C@@H](C)CO)C(=O)CCCn2cc(nn2)CO[C@@H]1CN(C)S(=O)(=O)c1cccs1,7.03%
21,COc1ccccc1NC(=S)NC(=O)C(C)C,3.02%
22,Cc1ccc(C(CNC(=O)Nc2cccc(C)c2)N2CCN(C)CC2)cc1 (stereo not given),-20.1%
23,CCOc1ccc2[nH]c(C(=O)N/N=C/c3cccc(OC)c3OC)cc2c1,0%
24,C[C@@H]1CN([C@H](C)CO)C(=O)c2cc(-c3ccc(F)cc3)cnc2O[C@H]1CN(C)C(=O)c1ccc(F)cc1,-10.1%
25,CC(=O)Nc1ccc(C=CC(=O)c2ccc([N+](=O)[O-])cc2)cc1,1.95%
